Results filed as inconclusive are left out. A number with no mark means an inactive call. Calls of active or inactive are those of the source. Calls come from the whole dose curve; tested in HEK293 reporter line.
assay: qHTS for Inhibitors of the Functional Ribonucleoprotein Complex (vRNP) of Lassa (LASV) Arenavirus: LASV Primary Screen - GLuc reporter signal (AID 1347082); conditions: LASV minigenome vRNP, Gaussia luciferase reporter; series mostly up to 57.5 µM; activity change, negative = inhibition: at the top concentration; note: nearly all actives have a fitted effect of over 60% in size
% is set by controls: 0 for no effect and ±100 for the full control effect.

Row | Compound | Potency | activity change, negative = inhibition
1 | NC/C=C/C(=O)O | inactive | 
2 | CC(C)(S)[C@@H](N)C(=O)O |  | -25.7%
3 | Cn1nnc2c(C(N)=O)ncn2c1=O | inactive | 
4 | OC[C@H]1O[C@@H](Oc2ccc(O)cc2)[C@H](O)[C@@H](O)[C@@H]1O | inactive | 
5 | CC(C)NCC(O)c1ccc(NS(C)(=O)=O)cc1 (centres undefined) | inactive | 
6 | O=[N+]([O-])c1cncn1CCN1CCOCC1 |  | -1.8%
7 | Nc1c[n+](N2CCOCC2)no1 |  | -4.38%
8 | Cn1c(=O)c2[nH]c(Br)nc2n(C)c1=O |  | -14.3%
9 | CC(CCc1ccccc1)NCC(O)c1ccc(O)c(C(N)=O)c1 (centres undefined) |  | 5.97%
10 | CCN(CC)CC#CCOC(=O)C(O)(c1ccccc1)C1CCCCC1 (centres undefined) |  | -1.03%
11 | Cn1c(=O)c2c(ncn2CCO)n(C)c1=O |  | -8.77%
12 | O=C(O)c1ccccc1C(=O)Nc1ccc(S(=O)(=O)Nc2nccs2)cc1 |  | -2.19%
13 | N[C@@H](Cc1cc(I)c(Oc2ccc(O)c(I)c2)c(I)c1)C(=O)O |  | -14.3%
14 | C[C@]12CCC(=O)C=C1CC[C@@H]1[C@@H]2[C@@H](O)C[C@@]2(C)[C@H]1CC[C@]2(O)C(=O)COC(=O)CCC(=O)O |  | 4.04%
15 | c1ccc2c(CC3=NCCN3)cccc2c1 |  | 3.97%
16 | Nc1ccc(S(=O)(=O)Nc2ccnn2-c2ccccc2)cc1 | inactive | 
17 | O=C(c1ccccc1)c1ccccc1 |  | -0.251%
18 | CC(=O)Oc1cccc(O)c1 |  | -13.3%
19 | NCCCCCC(=O)O | inactive | 
20 | COc1cc(OC)c(C(=O)CCCN2CCCC2)c(OC)c1 | inactive | 

Row | Compound | Potency | activity change, negative = inhibition
21 | C[C@@H](O)[C@H]1C(=O)N2C(C(=O)O)=C(SCCN=CN)C[C@H]12 | inactive | 
22 | Cc1scc2c1N(C(=O)CN1CCN(C)CC1)c1ccccc1NC2=O | inactive | 
23 | COCCCOc1ccnc(CS(=O)c2nc3ccccc3[nH]2)c1C (centres undefined) | inactive | 
24 | O=C(NCN1CCOCC1)c1cnccn1 |  | 8.63%
25 | CC(C)OP(=O)(CP(=O)(OC(C)C)OC(C)C)OC(C)C |  | -7.12%
26 | CC(C)C(=O)c1c(C(C)C)nn2ccccc12 | inactive | 
27 | Oc1ccc(Cl)c2cccnc12 |  | -4.25%
28 | Cc1cc(O)cc2c1O[C@](C)(CCC[C@H](C)CCC[C@H](C)CCCC(C)C)CC2 |  | -0.486%
29 | CN1CCN(N)CC1 |  | 1.44%
30 | CCOC(=O)c1ccc(O)c(O)c1 |  | -15.1%
31 | O=C(N/N=C/c1ccccc1O)c1ccncc1 |  | -24.5%
32 | CCCCCCCCCCCCCCCCOP(=O)([O-])OCC[N+](C)(C)C |  | -0.505%
33 | NC(=O)COCCN1CCN(C(c2ccccc2)c2ccc(Cl)cc2)CC1 (centres undefined) |  | -11.6%
34 | Nc1ccc(/C=C/c2ccc(N)cc2S(=O)(=O)O)c(S(=O)(=O)O)c1 |  | -2.51% [at 0.757 µM]
35 | CCN(CC)CC(=O)Oc1ccc(NC(C)=O)cc1 |  | -8.31%
36 | FC(F)(F)c1ccccc1-n1ccnc1 | inactive | 
37 | Nc1ccc(O)cc1 |  | 3.05%
38 | O=C(OCC1(COC(=O)c2cccnc2)CCCC(COC(=O)c2cccnc2)(COC(=O)c2cccnc2)C1O)c1cccnc1 |  | -1.98%
39 | NC(=O)NS(=O)(=O)c1ccc(N)cc1 |  | -1.77%

Source: PubChem BioAssay (NCATS)
